An excerpt weighted towards active compounds, which were near 2.9% of everything screened.
ALOX12 inh = Primary qHTS assay for inhibitors of human arachidonate 12S-lipoxygenase (ALOX12): Round 2; Polyunsaturated fatty acid lipoxygenase ALOX12 (Homo sapiens), P18054; purified 12hLO, xylenol orange hydroperoxide absorbance; Potency, µM (top dose mostly 108 µM), without a hit: at the top dose activity change, negative = inhibition, usual class: inhibitors; actives 1.1% (n = 580,000); also: potency is read from the fitted curve at half-maximal effect; % is scaled to controls: 0 for no effect and ±100 for the full control effect
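Hydroperoxide product was detected by ferrous iron/xylenol orange as the 573 to 405 nm absorbance ratio. Arachidonic acid at 40 uM (final) was turned over for 30 min at room temperature by 150 nM human 12hLO, pH 7.0 Hepes buffer, after 15 min compound preincubation.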
Pol iota inh = qHTS for Inhibitors of Polymerase Iota; Pol iota fluorescent replication assay, 10 min; Potency, µM (titrated, usually from 115 µM), for the others: top-dose activity, negative = inhibition, actives largely listed as inhibitors; actives 1% (n = 390,000); AID 588590, 2011; also: potency is read from the fitted curve at half-maximal effect
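Fluorescent replication assay read twice, at 0 min and 10 min after adding 50 nM (final) substrate. Enzyme (10 nM) and compounds were first incubated 15 min at room temperature; enzyme-free buffer wells were negative controls.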
PI5P4K alpha inh = qHTS for Inhibitors of phosphatidylinositol 5-phosphate 4-kinase (PI5P4K); Phosphatidylinositol 5-phosphate 4-kinase type-2 alpha (Homo sapiens), P48426; PI5P4Kalpha enzyme, ADP-Glo luminescence, 60 min; stronger effect = lower value; max response, %; actives 1.2% (n = 330,000); active = max response of -50% or lower; inconclusive = between -30% and -50%; inactive = -30% or higher; also: value at the top dose of about 77 µM; % is scaled to controls: 0 for no effect and ±100 for the full control effect
Target sequence (P48426 whole entry, looked up): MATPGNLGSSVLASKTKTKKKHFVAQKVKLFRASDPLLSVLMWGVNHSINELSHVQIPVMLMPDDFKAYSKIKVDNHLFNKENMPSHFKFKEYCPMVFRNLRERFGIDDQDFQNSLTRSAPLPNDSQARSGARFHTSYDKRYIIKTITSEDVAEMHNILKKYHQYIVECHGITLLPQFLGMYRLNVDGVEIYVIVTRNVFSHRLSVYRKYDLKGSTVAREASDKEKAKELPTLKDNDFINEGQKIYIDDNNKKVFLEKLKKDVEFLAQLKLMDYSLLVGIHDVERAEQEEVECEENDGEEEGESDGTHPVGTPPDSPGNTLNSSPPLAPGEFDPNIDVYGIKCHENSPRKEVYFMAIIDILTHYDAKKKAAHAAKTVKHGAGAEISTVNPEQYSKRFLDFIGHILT
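Human PI5P4Kalpha with substrate in 0.038 M HEPES pH 7.4, 0.28 mM EGTA, 0.1% CHAPS, 5% DMSO; reaction started with 5 microM ATP (final), 60 min at room temperature. ADP formed read by ADP-Glo luminescence.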
POLH inh = qHTS for Inhibitors of Polymerase Eta. actives 1.2% (n = 390,000). AID 588591, 2011. Potency, µM (series often up to 114 µM), without a hit: top-dose activity change, negative = inhibition, most hits filed as inhibitors. DNA polymerase eta (Homo sapiens), Q9Y253. recombinant Pol eta, fluorescent DNA replication assay; also: potency is read from the fitted curve at half-maximal effect; % is scaled to controls: 0 for no effect and ±100 for the full control effect
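Pol eta at 10 nM preincubated with compounds 15 min at room temperature; reaction started with fluorescent substrate (50 nM final) and read kinetically at 0 and 10 min.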
Pol kappa inh = qHTS for Inhibitors of Polymerase Kappa. Potency, µM (top dose mostly 107 µM), for inactives: at the top dose activity, negative = inhibition, actives largely listed as inhibitors. purified Pol kappa, fluorescent DNA synthesis assay, 10 min. DNA polymerase kappa (Homo sapiens), Q9UBT6. actives 0.53% (n = 400,000). AID 588579, 2011; also: potency is read from the fitted curve at half-maximal effect; % is scaled to controls: 0 for no effect and ±100 for the full control effect
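Inhibition of 10 nM Pol kappa is measured by a fluorescent read-out at 0 and 10 min following addition of 50 nM substrate (final), with a 15-min room-temperature compound preincubation.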
POLB inh = qHTS Assay for Inhibitors of DNA Polymerase Beta; P06746; Pol beta primer extension/strand displacement, fluorescence kinetic; Potency, µM (series often up to 114 µM), for inactives: at the top dose activity change, negative = inhibition, hits mostly inhibitors; actives 1.3% (n = 340,000); also: potency is read from the fitted curve at half-maximal effect; % is scaled to controls: 0 for no effect and ±100 for the full control effect
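10 nM enzyme + cpd, 15 min RT; start with substrate 50 nM final; read 0 min and after 10 min RT. Corrected, normalized data; 4-parameter Hill curve fit.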
An asterisk follows results filed as active; u = inconclusive; x = no result shown; ! = a repeat was not active; [ ] = another dose, or the depositor's remark. Unless noted, calls follow the shape of the dose curve; as a rule, active = well fitted inhibition curve with a large enough effect; inconclusive = small, poorly fitted or top-dose-only effect, or another doubt; inactive = no such curve, though single readings can be large or run the other way.

SMILES	ALOX12 inh	Pol iota inh	PI5P4K alpha inh	POLH inh	Pol kappa inh	POLB inh
CCOC(=O)/C(=C/C=C1\Sc2cc(C)c(C)cc2N1CC)C(C)=O	-24%	8%	2	-23%	-25%	0%
C=CCOC(=O)C1=C(C)NC(SC)=C(C#N)C1c1ccc(OCC)cc1 (centres undefined)	-23%	-8%	14	u	-13%	-4%
O=C(O)COc1ccccc1/C=N/NC(=O)COc1ccc(-c2ccccc2)cc1	-34%	-7%	-2	50µM*	-1%	u
Cn1cc(/C=N/NC(=O)c2cc3cc(Br)ccc3o2)c2ccccc21	0%	-23%[58.9 µM]	-13	-13%	-4%	-5%
CS(=O)(=O)N1CCN(c2ccccc2NC(=S)NC(=O)c2cccs2)CC1	35µM*	37%	-3	-18%	-7%	1%
CCc1nnc(NS(=O)(=O)c2ccc(NC(=S)NC(=O)/C=C/c3ccc(C(C)C)cc3)cc2)s1	x	25µM*	x	45µM*	-14%	45µM*
O=C(NCCO)c1cc([N+](=O)[O-])cc2c1C=Cc1ccccc1O2	-20%	127%	-4	-6%	-2%	0%
Cc1ccc(C)c(Nc2nn3c(=O)c4ccc(C(=O)NCc5cccs5)cc4nc3s2)c1	u	-10%	x	u	4%[60.1 µM]	11µM*
COc1cc(NS(=O)(=O)c2ccc(NC(=S)NC(=O)/C=C/c3ccc(F)cc3)cc2)ncn1	-11%	11%	7	-13%	-21%	15%
O=C(CCS(=O)(=O)c1ccc2c(c1)NC(=O)CS2)NCCc1ccccc1	8%	-2%	-1	-3%	-19%	11%
O=C(O)C1CCCN1S(=O)(=O)c1ccc(Cl)c(Cl)c1 (centres undefined)	-18%	u	x	2%	-12%[60.1 µM]	1%
CC(C)(C)N/N=C/c1cc(Cl)cc([N+](=O)[O-])c1O	16µM*	-1%	-28	u	-9%	35µM*
COCCSc1ccccc1C(=O)Nc1nnc(C)s1	11µM*	0%	x	7%	-4%	19%
CCC1CCCCN1S(=O)(=O)c1ccc2[nH]c(=O)ccc2c1 (centres undefined)	-8%	u	u	50µM*	-24%	35µM*
Cc1ccc(C)c(OCC(=O)Nc2nonc2NC(=O)COc2cc(C)ccc2C)c1	-10%	u	x	-11%	-7%	-25%
COc1ccc(NC(=O)NNC(=O)c2cc3ccccc3cc2O)cc1	-3%	u	-2	-17%	-25%	u
O=c1cc(CCl)nc2sc3ccccc3n12	-18%	35µM*	-26	50µM*	u	u
CC(=O)OCCCCCCCCCCC[N+]1(C)CCCCC1	u	21%	-1	10%	7%	24%
Cc1nccc2oc(=O)c(NC(=O)c3ccc(Cl)cc3)cc12	-17%	17%	0	-17%	2%	u
COc1cccc(C(=O)Nc2nnc(S(=O)(=O)N3CCCc4ccccc43)s2)c1	-1%	41%	x	50µM*	-9%	-18%
COc1cccc(NCc2nnc(C(=O)N3CCC[C@@H]3C(c3ccccc3)c3ccccc3)n2-c2cccnc2)c1	27%	x	x	x	x	x
CCOC(=O)CCN(C(=O)CCc1c(C)c2ccc(OC)cc2oc1=O)C1CC1	-32%	x	x	x	x	x
CCCCOc1ccc2ccccc2c1/C=C(/C#N)c1nc2ccccc2[nH]1	3%	x	x	x	x	x
COc1ccc(CS(=O)(=O)C(C)C(=O)N(C)Cc2ccccc2)cc1F (centres undefined)	1%	x	x	x	x	x
COc1ccc(-c2[nH]nc3ncc(-c4ccc([S+](C)(=O)[O-])cc4)nc23)c(C)c1	-18%[176 µM]	x	x	x	x	x
SMILES	ALOX12 inh	Pol iota inh	PI5P4K alpha inh	POLH inh	Pol kappa inh	POLB inh
CCOC(=O)c1cc2c(=O)n3ccccc3nc2n(Cc2ccco2)c1=NC(=O)c1ccccc1Br	-1%	14µM*	x	u	89µM*	u
OCCN(CC#CCC(O)(c1ccccc1)C1CCCC1)CCO (centres undefined)	-7%	115%	4	8%	-10%	4%
Cc1cccc(CN2CCc3ncc(C(=O)NCCC(C)C)n3CC2)c1	9%[176 µM]	x	x	x	x	x
Cc1ccc2[nH]c(O)c(N=NC(=O)c3ccc(NS(=O)(=O)c4cccs4)cc3)c2c1	10%	u	-56*	22µM*	-11%	3%
O=C(CSc1ncccc1-c1nc2ccccc2[nH]1)NCc1ccco1	14µM*	u	x	25µM*	50µM*	32µM*
O=C(O)C(c1c[nH]c2cc(F)ccc12)N1CCN(Cc2ccccc2)CC1 (centres undefined)	-37%	x	x	x	x	x
CCOc1cc(C(c2c(C)[nH]n(-c3ccccc3)c2=O)c2c(C)[nH]n(-c3ccccc3)c2=O)ccc1O	0%	1.6µM*	x	-19%	-7%	-2%
CN(C)C(CNC(=O)CCOc1ccccc1)c1ccco1 (centres undefined)	1%	32µM*	-2	u	79µM*	u
CC(C)c1ccc(S(=O)(=O)/N=C2\C=C(NS(=O)(=O)c3ccccc3)C(=O)c3ccccc32)cc1	35µM*	u	-68*	79µM*	-20%	u
CC1=NN(Cc2ccccc2)C(=O)C1C(c1ccc(Cl)cc1)C(C#N)C#N (centres undefined)	40µM*	-19%	-7	u	-12%	2%
COc1cc(OC)c2ccc(=O)oc2c1C(CC(=O)N1CCCC(C)C1)c1ccc2c(c1)OCO2 (centres undefined)	u	u	u	40µM*	u	40µM*
O=C(C1=C(O)C(=O)N(CC2CCCO2)C1c1ccccc1Cl)c1ccco1 (centres undefined)	32µM*	-11%	0	7%	-5%	21%
O=C1c2ccccc2C(=O)N1CCc1csc(NNc2nc(CCN3C(=O)c4ccccc4C3=O)cs2)n1	x	u	-69*	u	89µM*	25µM*
O=C1NC(=O)/C(=C/c2cccc3ccccc23)S1	-104%	u	-28	-4%	-14%	16%
CC1(C)CC(N2CCN(Cc3ccccc3)CC2)=CC(=[N+]2CCCCC2)C1	-11%	u	u	1%	-10%	27%
O=C(N/N=C/c1ccc([N+](=O)[O-])o1)c1cc(-c2ccc(-c3ccccc3)cc2)nc2ccccc12	-11%	u	u	-31%	-31%	20µM*
CC(=O)c1cccc(NC(=O)c2sc3nc4c(cc3c2N)CCCC4)c1	-28%	-5%	x	79µM*	9%	u
O=C(Cc1ccccc1)NO	x	8%	x	x	-2%[60.1 µM]	x
NC(=O)c1cc[n+](CC2=C(C(=O)O)N3C(=O)[C@@H](NC(=O)C(c4ccccc4)S(=O)(=O)[O-])[C@H]3SC2)cc1 (some centres undefined)	x	0.79µM*	-97*	-100%	1µM*	-21%
CCc1ccc(/C=N/Nc2ccc(S(=O)(=O)Nc3ccc(C)cc3C)cc2[N+](=O)[O-])cc1	-45%	x	x	x	x	x
O=[N+]([O-])c1c(Nc2ccccc2)ccc2nonc12	-17%	14%	3	3%	-12%	-19%
Nc1ccc(-c2cc(C(=O)O)c3ccccc3n2)cc1	18µM*	x	x	x	x	x
